CBFb-RUNX1 inh – qHTS Assay for Compounds Blocking the Interaction Between CBF-beta and RUNX1 for the Treatment of Acute Myeloid Leukemia. AlphaScreen CBFb-His/RUNX1-biotin binding, biochemical. Potency, µM (top dose mostly 59.8 µM), for inactives: at the top dose activity, negative = inhibition, most hits filed as inhibitors. 230,000 tested, under 10 active. Runt-related transcription factor 1 (Homo sapiens) + Core-binding factor subunit beta …; also: % of control where 0% means no effect
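Interaction loss through any mechanism counts as activity. Pre-formed complex of His-CBF-beta and biotin-RUNX1 (30 nM apiece) is incubated with compound 15 min, then with 50 ng nickel and 50 ng streptavidin beads for 90 min before AlphaScreen detection.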
MBNL1-CUG inh – qHTS Assay for Inhibitors of MBNL1-poly(CUG) RNA binding | Muscleblind-like protein 1 (Homo sapiens), Q9NR56 | TR-FRET MBNL1-His/biotin-(CUG)12 binding, 665/545 ratio | Potency, µM (doses to about 57.5 µM), for inactives: at the top dose activity change, negative = inhibition, usual class: inhibitors | actives 0.036% (n = 280,000); active = well fitted inhibition curve with a large enough effect in the signal ratio, with a control signal flat, not every such curve was filed as active; inconclusive = small, poorly fitted or top-dose-only effect, or effect the other way, or a change in a side signal; inactive = no such curve, though single readings can be large or run the other way; the % refers to the signal ratio; also: potency is read from the fitted curve at half-maximal effect; % is scaled to controls: 0 for no effect and ±100 for the full control effect
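TR-FRET readout: Ex 340 nm, 665/545 nm emission ratio, normalized to buffer-only (basal) and MBNL1-(CUG)12 controls. Complex of MBNL1-His with Biotin-(CUG)12, compounds 92 nM–58 uM, incubated 60 min at room temperature.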
PLK1 PBD block – qHTS for Inhibitors of PLK1-PDB (polo-like kinase 1 - polo-box domain): Primary Screen. Serine/threonine-protein kinase PLK1 (Homo sapiens), P53350. Plk1 PBD binding of FITC phosphopeptide, fluorescence polarization. Potency, µM, inactives show max response, negative = inhibition, actives largely listed as inhibitors. actives 2.8% (n = 360,000); also: potency is read from the fitted curve at half-maximal effect; series mostly up to about 57 µM; % is scaled to controls: 0 for no effect and ±100 for the full control effect; nearly all actives have a fitted effect of over 65% in size
KCNH2 3.1 inh – qHTS for Inhibitors of KCHN2 3.1: Mutant qHTS; actives 0.95% (n = 340,000); U2OS KCNH2 3.1, thallium flux FluxOr; active compounds read low; activity change, % (tested at about 1.8 µM);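 active = maximum activity change below -70%; inconclusive = maximum activity change from -70% to -50%; inactive = maximum activity change above -50%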;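 also: thallium influx rate constant from kinetic fluorescence after stimulation buffer; % is scaled to controls: 0 for no effect and ±100 for the full control effect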
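Normalized rate constant (relative to positive and negative DMSO controls) derived from a 2 min kinetic fluorescence read after stimulation; U2OS cells expressing the 3.1 isoform via virus at 1.77 x 10^8 /mL.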
hERG WT inh – qHTS for Inhibitors of KCHN2 3.1: Wildtype qHTS | actives 0.37% (n = 340,000) | U2OS, BacMam KCNH2, thallium flux FluxOr; active compounds read low | activity change, % at 1.84 µM;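 active = maximum activity change below -70%; inconclusive = maximum activity change between -70% and -50%; inactive = maximum activity change above -50%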; also: % is scaled to controls: 0 for no effect and ±100 for the full control effect
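U2OS cells transduced with wild-type KCNH2 virus are loaded with FluxOr dye for 45 min, and thallium flux is measured in kinetic reads before and after stimulation buffer. Rate constants are normalized to DMSO controls.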
VDR inh – Inhibitors of the vitamin D receptor (VDR): qHTS; Vitamin D3 receptor (Homo sapiens), P11473; VDR-SRC2-3 peptide fluorescence polarization, 2 h; Potency, µM, for the others: max response, negative = inhibition, hits mostly inhibitors; actives 0.93% (n = 400,000); AID 504847, 2011; also: potency is read from the fitted curve at half-maximal effect; % is scaled to controls: 0 for no effect and ±100 for the full control effect
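Reagent solutions, kept cold and dark, are dispensed first; compounds are then pinned in at 23 nl, plates briefly spun, and incubated 2 h at ambient temperature. Inhibition of VDR–SRC2-3 peptide binding is read by fluorescence polarization.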
VDR inh confirm – qHTS for Inhibitors of the vitamin D receptor (VDR): Hit Validation in Primary Screen | shares compounds with VDR inh | VDR-coactivator inhibition assay, qHTS confirmation | Potency, µM, actives largely listed as inhibitors | actives 89% (n = 840) | AID 602199, 2012; also: potency is read from the fitted curve at half-maximal effect
VDR FP – qHTS for Inhibitors of the vitamin D receptor (VDR): Hit Validation using a Fluorescein Assay; shares compounds with VDR inh; VDR-coactivator binding, fluorescein fluorescence polarization; Potency, µM (series often up to 57.1 µM), for inactives: at the highest dose activity change, negative = inhibition, usual class: inhibitors; actives 48% (n = 840); AID 602200, 2012; also: potency is read from the fitted curve at half-maximal effect
VDR bla – qHTS for Inhibitors of the vitamin D receptor (VDR): Hit Validation using a Beta-Lactamase Assay. shares compounds with VDR inh. VDR beta-lactamase reporter cells, FRET ratio; cells co-treated with VDR agonist LG190178. Potency, µM (doses to about 46.1 µM), for inactives: top-dose activity change, negative = inhibition, hits mostly inhibitors. actives 23% (n = 840). AID 602202, 2012; also: potency is read from the fitted curve at half-maximal effect; % is scaled to controls: 0 for no effect and ±100 for the full control effect
VDR viability – qHTS for Inhibitors of the vitamin D receptor (VDR): Hit Validation using a Cytotoxicity Assay. shares compounds with VDR inh. cytotoxicity counter-screen, cell viability, qHTS. Potency, µM (top dose mostly 48.3 µM), inactives show at the highest dose activity change, negative = cytotoxicity, actives largely listed as cytotoxic. actives 18% (n = 840);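 also: potency is read from the fitted curve at half-maximal effect; plate controls were DMSO for no effect and high-concentration cycloheximide for full effect; nearly all actives have a fitted effect of over 75% in size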
Active calls of the source: *; ? = inconclusive; / = not tested or not shown. Shown are actives, neighbours in structure and some others; about 3.8% of the full set was active somewhere. Unless noted, calls follow the shape of the dose curve; as a rule, active = well fitted curve in the direction sought with a large enough effect; inconclusive = small, poorly fitted or top-dose-only effect, or another doubt; inactive = no such curve, though single readings can be large; an effect the other way counts as inactive or inconclusive.

SMILES	CBFb-RUNX1 inh	MBNL1-CUG inh	PLK1 PBD block	KCNH2 3.1 inh	hERG WT inh	VDR inh	VDR inh confirm	VDR FP	VDR bla	VDR viability
CCCS(=O)(=O)c1ncc(Cl)c(C(=O)Nc2sc3c(c2C(=O)NCC)CCCC3)n1	/	/	/	/	/	/	3.16*	?	5.8µM*	?
CCOC(=O)C1CCC(CN(Cc2c(Cl)cccc2Cl)S(=O)(=O)c2ccc(F)cc2)CC1 (stereo unspecified)	/	/	/	/	/	-9.5%	/	/	/	/
CC1=Nc2cc(C(=O)NCCc3ccc(Cl)cc3)ccc2Sc2c(C)ccc(C)c21	/	/	/	/	/	-1.7%	/	/	/	/
CCc1cccc2c(-c3ccc(F)cc3)nc(SCC(=O)Nc3ccccc3)nc12	/	/	/	/	/	3.2%	/	/	/	/
NC(=O)COc1ccc(/C=C2\C(=O)ON=C2c2ccccc2)cc1	/	/	2.12µM*	-3.0	-4.3	?	8.91*	12.6µM*	?	?
CCOc1ccc(N(C)S(=O)(=O)c2c(C(=O)N3CCC(C)CC3)c(C)n(C)c2C)cc1	/	/	/	/	/	-3.0%	/	/	/	/
CC(C(=O)N(C)C1CCS(=O)(=O)C1)N1C(=O)/C(=C/c2ccco2)SC1=S (stereo unspecified)	/	?	?	-3.5	3.0	-19.6%	/	/	/	/
COC(=O)c1ccc(NC(=O)c2nc(S(=O)(=O)Cc3cccc(C)c3)ncc2Cl)cc1	/	?	?	1.5	0.0	20µM*	5.97*	?	14.6µM*	11.6µM*
COc1ccc(/C=C2\C(=O)ON=C2c2ccccc2)cc1OC	/	2.5%	2.99µM*	-9.6	4.9	35.5µM*	18.9*	?	-14.7%	-1.7%
O=C1c2cccnc2C(=O)N1c1cccc([N+](=O)[O-])c1	/	?	-15.1%	-9.1	7.1	16.4%	/	/	/	/
